Compound activity deposited in PubChem BioAssay by National Center for Advancing Translational Sciences (NCATS).
Marburg entry inh: qHTS for inhibitors of binding or entry into cells for Marburg Virus; Potency, µM (highest dose often 37.8 µM), inactives show at the top dose activity change, negative = inhibition, actives largely listed as inhibitors; AID 540276, 2011; 300,000 compounds, 1.8% hits; Marburg virus pseudotyped entry inhibition, cell reporter; calls by dose curve; tested in HEK293 cells; note: potency is the fitted concentration of half-maximal effect; % is set by controls: 0 for no effect and ±100 for the full control effect
LASV entry inh: qHTS for Inhibitors of binding or entry into cells for Lassa Virus. Lassa virus pseudotype entry inhibition, cell reporter. Potency, µM (titrated, usually from 37.9 µM), for inactives: at the top dose activity change, negative = inhibition, most hits filed as inhibitors. 300,000 compounds, 1.2% hits; calls by dose curve; tested in HEK293 cells; note: potency is the fitted concentration of half-maximal effect; % is set by controls: 0 for no effect and ±100 for the full control effect; nearly all actives have a fitted effect of over 50% in size
Shiga inhibitor: A qHTS for Small Molecule Inhibitors of Shiga Toxin; Vero cells, Shiga toxin protein synthesis inhibition reporter; inhibition, % at 38.7 µM; 290,000 compounds, 9.2% hits; in the data active = inhibition mostly above about 28%, no sharp cut-off; inactive = mostly below about 43%; note: 0% is about no effect
Cycloheximide cs: Cycloheximide Counterscreen for Small Molecule Inhibitors of Shiga Toxin. cell reporter, cycloheximide protein synthesis inhibition counterscreen. 300,000 compounds, 12% hits. max response, %; in the data active = max response mostly above about 13%, no sharp cut-off; inactive = mostly below about 14%; note: read at 38.3 µM for the half of the compounds with a filed dose; 0% is about no effect
The depositor's hits bear a star; ? = inconclusive; / = no result shown; [ ] = dose if it differs, or a comment. A selection: hits, their analogues and other compounds. The true share with any hit is near 12%.

SMILES	Marburg entry inh	LASV entry inh	Shiga inhibitor	Cycloheximide cs
Cc1ccc(C(=O)NC(=S)NCc2ccco2)cc1	-15%[46.1 µM]	16%	46	35*
COc1ccc(Cc2nc(-c3cccc(C)c3)no2)cc1	-2%[46.1 µM]	?	112*	52*
CCOC(=O)COn1c(=O)c(-c2cccs2)[n+]([O-])c2ccccc21	19%	1%	30	33*
O=C(Nc1ccccc1F)Nc1cccc2ccc(O)cc12	/	/	102*	46*
Cc1cc(NC(=O)c2cccc(Br)c2)no1	?	29%	/	/
COc1ccc(C(=O)NC(=S)NCc2ccco2)cc1OC	-12%	-12%	-8	-1
CCC(C)(C)C1CCc2[nH]nc(C(=O)NN)c2C1 (stereo not given)	2%	19%	53*	38*
COc1ccc(CCN(C)C(=O)c2ccc(S(=O)(=O)NCc3ccco3)cc2)cc1OC	?	0%	81*	55*
Cc1nc(C)c(-c2csc(Nc3ccc(O)cc3C)n2)s1	5%[46.1 µM]	-14%[46.1 µM]	-7	1
O=C(c1cc(COc2c(F)cccc2F)on1)N1CCCCCC1	11%	-2%	81*	61*
CC(C)(C)N1C(=O)c2ccc(C(=O)Nc3ccc(C(=O)O)cc3)cc2C1=O	/	/	-10	-4
O=C(Nc1ncc([N+](=O)[O-])s1)c1cccc([N+](=O)[O-])c1	/	/	105*	43*
CCC(Oc1ccccc1)C(=O)Nc1ccccc1C(=O)N1CCCCC1 (stereo not given)	11µM*	?	-3	-2
CC(C)c1ccc(N(CC(=O)NCCSC(C)(C)C)S(C)(=O)=O)cc1	?	?	24	31*
Cc1ccc(S(C)(=O)=O)cc1C(=O)NC(C)C1CC2CCC1C2 (stereo not given)	2%	8%	-3	-5
CCCc1[nH]n(-c2nc3ccccc3s2)c(=O)c1C=NCC1CCCO1 (stereo not given)	24%	?	7	24*
CC(=O)Nc1ccccc1-c1nc2ccccc2n(C(C)C(=O)Nc2cccc(C)c2C)c1=O (stereo not given)	-1%[46.1 µM]	1%[46.1 µM]	/	/
CCN(CC)S(=O)(=O)c1ccc2c(c1)nc(CN(C)C(=O)c1cccc(Cl)c1)n2C	/	-2%[46.1 µM]	/	/
CCC(C)C(=O)Nc1nnc(CCc2ccccc2)s1 (stereo not given)	?	-1%	27	19*
CCN(C(=O)c1cc2c(=O)n3ccccc3nc2n1CCCOC)C1CCCCC1	-2%[46.1 µM]	-2%[46.1 µM]	-6	3
Oc1ccc(Nc2nc(N3CCCC3)c3ccccc3n2)cc1	11µM*	?	42	-1
Cc1cccc(NC(=O)c2cc(=O)c3ccccc3o2)c1	?	?	27	24*
Cc1cc(C)c2sc(NC(=O)c3ccc(S(=O)(=O)N4CCOCC4)cc3)nc2c1	/	-1%[46.1 µM]	/	/
Cc1ccc(CNC(=O)Nc2cccs2)cc1	33%	-9%	51*	50*
COc1cccc(OCc2cc(C(=O)N(C)C3CCOCC3)no2)c1	16%	1%	19	4
SMILES	Marburg entry inh	LASV entry inh	Shiga inhibitor	Cycloheximide cs
CN(c1ccc(C(=O)NCc2ccco2)cc1)S(C)(=O)=O	25%[46.1 µM]	-10%	18	-2
Cc1nn(Cc2c(F)c(F)c(F)c(F)c2F)c(C)c1NC(=O)c1cccc(COc2ccccc2Cl)c1	?	?	162*	69*
COc1ccc2c(c1)-c1c(ssc1=S)C(C)(C)N2C(=O)CSC1=NCCS1	?	-3%	-10	-2
CC1(C)CC(N=c2cc(-c3ccccc3)oc3ccc(Cl)cc23)CC(C)(C)N1	?	?	-14	10
O=C(Nn1cnc2ccccc2c1=O)c1cccc(Cl)c1	2%[46.1 µM]	17%	33	44*
O=c1oc2cc(Cl)ccc2n1CSc1nc2ccccc2s1	-35%	?	58*	31*
Oc1c(/C=C/C=C/C=Nc2ccccc2)sc(=S)n1Cc1ccccc1	/	/	72*	25*
CSc1ccc(Cl)c(C(=O)NC2CCCC2)c1	1%	16%	10	-3
Cc1cccc(OCc2nc(CC(=O)Nc3ccc(C)cc3C)cs2)c1	2%[46.1 µM]	5%[46.1 µM]	/	/
CN(C)S(=O)(=O)c1ccc(C(=O)OCc2nnc(-c3ccccc3)o2)cc1	17%[46.1 µM]	25%	26	10
CC(OC(=O)CCN=C1NS(=O)(=O)c2ccccc21)C(=O)Nc1ccc(F)cc1 (stereo not given)	?	5%	/	/
O=C(NCc1cccs1)c1cc(-c2cccs2)on1	15%	38%[14.3 µM]	87*	41*
